Binding signal data for 1 sequence are collected here from publication PMC7862700, “An all-to-all approach to the identification of sequence-specific readers for epigenetic DNA modifications on cytosine”.

Common to all, as to test: DAPPL (digital affinity profiling via proximity ligation, sequencing); 10 mM Tris-HCl pH 7.5, 50 mM NaCl, 1 mM DTT, 4% glycerol, room temperature, 30 min; GST-TFs on glutathione beads, 16-mer random dsDNA library, 0.1% formaldehyde crosslink after washing; high values mean tight binding
The target of assay [1] is T1, FLI1 (Homo sapiens, UniProt Q01543 1-452).
T1 sequence: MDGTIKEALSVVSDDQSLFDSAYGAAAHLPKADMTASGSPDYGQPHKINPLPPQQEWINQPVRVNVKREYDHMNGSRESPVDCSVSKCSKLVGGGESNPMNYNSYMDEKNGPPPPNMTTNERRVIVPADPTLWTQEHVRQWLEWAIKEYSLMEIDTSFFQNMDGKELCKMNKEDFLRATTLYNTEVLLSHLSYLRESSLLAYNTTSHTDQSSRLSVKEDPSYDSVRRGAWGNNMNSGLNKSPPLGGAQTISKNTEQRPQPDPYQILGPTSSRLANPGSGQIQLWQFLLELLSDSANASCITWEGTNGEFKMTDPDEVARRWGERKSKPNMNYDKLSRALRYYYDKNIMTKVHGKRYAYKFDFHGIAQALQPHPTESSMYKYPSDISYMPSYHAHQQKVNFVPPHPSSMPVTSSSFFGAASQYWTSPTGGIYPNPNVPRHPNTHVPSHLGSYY
The note with it: protein: recombinant; tags: N-terminal GST; dsDNA, one strand shown. In outline:
(§1)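 Pools were built from human transcription factors expressed in yeast as GST fusions, captured on glutathione beads and DNA-barcoded, along with a tag-only sample. Incubation with 200 nmole of a 16-mer random double-stranded DNA library lasted 30 min at room temperature in Tris/NaCl/DTT/glycerol buffer, and was followed by washing, 0.1% formaldehyde crosslinking, proximity ligation, PCR amplification and Illumina NextSeq500 sequencing. Binding signal is the quotient of each hexamer's read frequency for a factor and its frequency for the tag-only sample.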

Assay [2] addresses T2, ELK1 (Homo sapiens, UniProt P19419 1-428).
T2 sequence: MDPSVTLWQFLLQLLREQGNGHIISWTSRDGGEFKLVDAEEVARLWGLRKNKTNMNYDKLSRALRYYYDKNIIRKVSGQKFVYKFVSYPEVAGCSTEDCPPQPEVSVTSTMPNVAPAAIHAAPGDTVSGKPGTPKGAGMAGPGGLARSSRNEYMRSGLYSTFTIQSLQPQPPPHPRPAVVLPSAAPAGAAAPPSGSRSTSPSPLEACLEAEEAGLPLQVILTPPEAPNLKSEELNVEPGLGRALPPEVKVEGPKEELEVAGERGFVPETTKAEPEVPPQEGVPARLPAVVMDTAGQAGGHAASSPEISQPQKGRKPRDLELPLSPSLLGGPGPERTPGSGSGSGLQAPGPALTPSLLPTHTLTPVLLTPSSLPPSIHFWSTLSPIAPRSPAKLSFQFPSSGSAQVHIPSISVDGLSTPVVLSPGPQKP
The note with it: protein: recombinant; tags: N-terminal GST; dsDNA, one strand shown. In outline: as §1

For assay [3], the target named is T3, GABPA (Homo sapiens, UniProt Q06546 1-454).
T3 sequence: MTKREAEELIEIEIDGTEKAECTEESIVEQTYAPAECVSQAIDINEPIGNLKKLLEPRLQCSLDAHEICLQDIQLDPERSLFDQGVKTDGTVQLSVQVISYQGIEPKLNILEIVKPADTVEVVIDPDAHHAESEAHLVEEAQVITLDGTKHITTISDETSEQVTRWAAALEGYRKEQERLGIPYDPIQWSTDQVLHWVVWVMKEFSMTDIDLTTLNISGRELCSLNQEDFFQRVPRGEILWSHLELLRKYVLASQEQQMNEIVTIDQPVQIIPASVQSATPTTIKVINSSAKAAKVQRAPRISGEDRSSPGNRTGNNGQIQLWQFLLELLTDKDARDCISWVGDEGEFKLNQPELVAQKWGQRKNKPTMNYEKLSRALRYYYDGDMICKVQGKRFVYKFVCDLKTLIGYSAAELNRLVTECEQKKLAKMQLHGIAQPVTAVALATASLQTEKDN
As to conditions: protein: recombinant; tags: N-terminal GST; dsDNA, one strand shown. In outline:
as §1

Assay [4] has as its target T4, ERG (Homo sapiens, UniProt P11308 1-479).
T4 sequence: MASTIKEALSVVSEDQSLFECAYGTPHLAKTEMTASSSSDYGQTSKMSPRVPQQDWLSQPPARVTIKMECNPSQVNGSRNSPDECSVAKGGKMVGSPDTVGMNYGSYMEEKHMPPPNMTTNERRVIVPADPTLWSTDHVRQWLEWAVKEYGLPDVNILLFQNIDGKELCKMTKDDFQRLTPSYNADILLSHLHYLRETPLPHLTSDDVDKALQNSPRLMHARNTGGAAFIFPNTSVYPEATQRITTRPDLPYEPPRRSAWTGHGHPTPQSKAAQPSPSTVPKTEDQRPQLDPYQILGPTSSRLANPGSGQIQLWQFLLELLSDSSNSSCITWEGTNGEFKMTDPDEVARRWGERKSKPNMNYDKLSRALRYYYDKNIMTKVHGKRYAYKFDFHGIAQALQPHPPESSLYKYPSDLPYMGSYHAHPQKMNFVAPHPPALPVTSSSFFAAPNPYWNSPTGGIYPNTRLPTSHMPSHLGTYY
The note with it: protein: recombinant; tags: N-terminal GST; dsDNA, one strand shown. In outline:
as §1

Assay [5] concerns the target ELF1 (Homo sapiens, UniProt P32519 1-619). As to conditions: protein: recombinant; tags: N-terminal GST; dsDNA, one strand shown. In outline: as §1
Assay [6] has as its target T5, EHF (Homo sapiens, UniProt Q9NZC4 1-300).
T5 sequence: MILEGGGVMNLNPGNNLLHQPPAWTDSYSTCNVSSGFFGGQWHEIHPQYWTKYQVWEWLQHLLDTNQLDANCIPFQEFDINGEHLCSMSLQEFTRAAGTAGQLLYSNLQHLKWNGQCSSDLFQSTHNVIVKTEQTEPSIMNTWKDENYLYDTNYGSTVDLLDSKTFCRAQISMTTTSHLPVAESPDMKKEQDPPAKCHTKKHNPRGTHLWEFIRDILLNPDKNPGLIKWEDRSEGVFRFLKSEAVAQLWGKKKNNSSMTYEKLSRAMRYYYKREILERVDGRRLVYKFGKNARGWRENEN
The note with it: protein: recombinant; tags: N-terminal GST; dsDNA, one strand shown. In outline: as §1

Assay [7] addresses SPI1 (Homo sapiens, UniProt P17947 1-270). As to conditions: protein: recombinant; tags: N-terminal GST; dsDNA, one strand shown. In outline:
as §1

In assay [8] the target is SPIB (Homo sapiens, UniProt Q01892 1-262). The note with it: protein: recombinant; tags: N-terminal GST; dsDNA, one strand shown. In outline: as §1
Chain of SPIB (Q01892 whole entry): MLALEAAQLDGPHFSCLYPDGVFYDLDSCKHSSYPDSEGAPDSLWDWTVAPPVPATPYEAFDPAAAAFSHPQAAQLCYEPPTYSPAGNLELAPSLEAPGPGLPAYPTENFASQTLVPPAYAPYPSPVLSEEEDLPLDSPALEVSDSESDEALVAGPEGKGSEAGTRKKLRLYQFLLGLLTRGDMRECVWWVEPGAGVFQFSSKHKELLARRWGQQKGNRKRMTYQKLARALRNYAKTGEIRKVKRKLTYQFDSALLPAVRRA
Assay [9] addresses T6, ELK3 (Homo sapiens, UniProt P41970 1-407).
T6 sequence: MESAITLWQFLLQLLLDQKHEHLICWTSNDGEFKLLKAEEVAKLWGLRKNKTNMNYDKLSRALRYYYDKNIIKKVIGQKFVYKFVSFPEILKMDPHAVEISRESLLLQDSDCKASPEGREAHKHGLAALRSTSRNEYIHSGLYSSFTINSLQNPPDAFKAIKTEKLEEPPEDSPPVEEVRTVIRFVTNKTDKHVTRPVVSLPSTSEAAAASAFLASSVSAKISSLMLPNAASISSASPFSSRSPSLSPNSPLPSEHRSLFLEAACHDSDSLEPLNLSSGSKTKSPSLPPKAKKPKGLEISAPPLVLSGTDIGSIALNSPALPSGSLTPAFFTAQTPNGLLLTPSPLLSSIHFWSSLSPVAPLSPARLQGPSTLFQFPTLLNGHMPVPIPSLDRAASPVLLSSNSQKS
The note with it: protein: recombinant; tags: N-terminal GST; dsDNA, one strand shown. In outline: as §1

For assay [10], the target named is T7, FEV (Homo sapiens, UniProt Q99581 1-238).
T7 sequence: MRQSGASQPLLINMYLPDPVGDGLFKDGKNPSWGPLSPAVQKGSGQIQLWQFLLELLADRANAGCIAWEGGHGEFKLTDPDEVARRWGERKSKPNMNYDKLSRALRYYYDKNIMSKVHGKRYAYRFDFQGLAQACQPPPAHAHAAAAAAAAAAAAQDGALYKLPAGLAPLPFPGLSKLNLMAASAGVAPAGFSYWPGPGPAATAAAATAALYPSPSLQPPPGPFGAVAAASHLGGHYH
The note with it: protein: recombinant; tags: N-terminal GST; dsDNA, one strand shown. In outline:
as §1

Assay [11] has as its target ETV5 (Homo sapiens, UniProt P41161 1-510). The note with it: protein: recombinant; tags: N-terminal GST; dsDNA, one strand shown. In outline:
as §1

Assay [12] deals with HSF1 (Homo sapiens, UniProt Q00613 1-529). The note with it: protein: recombinant; tags: N-terminal GST; chain copies: 3; dsDNA, one strand shown. In outline: as §1
Chain of HSF1 (Q00613 whole entry): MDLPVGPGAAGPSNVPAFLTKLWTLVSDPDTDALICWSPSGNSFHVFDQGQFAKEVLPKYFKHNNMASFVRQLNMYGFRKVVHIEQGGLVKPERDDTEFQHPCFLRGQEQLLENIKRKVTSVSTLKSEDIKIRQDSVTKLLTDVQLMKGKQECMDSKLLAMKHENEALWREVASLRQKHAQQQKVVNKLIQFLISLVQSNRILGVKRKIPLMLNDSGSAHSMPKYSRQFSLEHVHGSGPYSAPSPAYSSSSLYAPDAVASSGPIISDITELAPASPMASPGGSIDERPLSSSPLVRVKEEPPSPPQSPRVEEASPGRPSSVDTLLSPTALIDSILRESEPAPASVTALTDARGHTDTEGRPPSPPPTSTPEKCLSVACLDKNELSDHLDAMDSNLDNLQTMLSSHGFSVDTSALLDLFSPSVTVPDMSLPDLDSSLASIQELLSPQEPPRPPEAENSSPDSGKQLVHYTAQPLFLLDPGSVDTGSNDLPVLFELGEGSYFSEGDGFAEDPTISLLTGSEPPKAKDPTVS
Assay [13] addresses T8, SPIC (Homo sapiens, UniProt Q8N5J4 1-248).
T8 sequence: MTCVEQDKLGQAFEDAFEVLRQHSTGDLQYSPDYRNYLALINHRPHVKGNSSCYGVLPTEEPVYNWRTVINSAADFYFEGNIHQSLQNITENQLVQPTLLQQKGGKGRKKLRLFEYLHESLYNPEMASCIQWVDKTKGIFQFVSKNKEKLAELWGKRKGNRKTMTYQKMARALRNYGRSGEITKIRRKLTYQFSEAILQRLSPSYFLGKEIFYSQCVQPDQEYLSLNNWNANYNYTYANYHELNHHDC
The note with it: protein: recombinant; tags: N-terminal GST; dsDNA, one strand shown. In outline:
as §1

For assay [14], the target named is ELF4 (Homo sapiens, UniProt Q99607 1-663). As to conditions: protein: recombinant; tags: N-terminal GST; dsDNA, one strand shown. In outline:
as §1

Assay [15] deals with T9, ELK4 (Homo sapiens, UniProt P28324-2 1-405).
T9 sequence: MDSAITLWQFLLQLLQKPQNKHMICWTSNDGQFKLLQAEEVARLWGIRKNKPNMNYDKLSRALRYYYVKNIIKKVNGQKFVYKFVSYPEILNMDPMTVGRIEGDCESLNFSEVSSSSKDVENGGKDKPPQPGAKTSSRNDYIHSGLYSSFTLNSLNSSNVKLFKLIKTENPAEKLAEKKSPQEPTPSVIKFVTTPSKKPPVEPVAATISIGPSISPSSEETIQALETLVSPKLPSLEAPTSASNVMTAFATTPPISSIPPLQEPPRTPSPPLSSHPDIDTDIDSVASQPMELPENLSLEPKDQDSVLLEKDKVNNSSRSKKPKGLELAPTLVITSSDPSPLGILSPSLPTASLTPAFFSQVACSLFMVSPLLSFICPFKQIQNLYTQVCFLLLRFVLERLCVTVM
As to conditions: protein: recombinant; tags: N-terminal GST; dsDNA, one strand shown. In outline: as §1

The target of assay [16] is T10, ETV2 (Homo sapiens, UniProt O00321 1-342).
T10 sequence: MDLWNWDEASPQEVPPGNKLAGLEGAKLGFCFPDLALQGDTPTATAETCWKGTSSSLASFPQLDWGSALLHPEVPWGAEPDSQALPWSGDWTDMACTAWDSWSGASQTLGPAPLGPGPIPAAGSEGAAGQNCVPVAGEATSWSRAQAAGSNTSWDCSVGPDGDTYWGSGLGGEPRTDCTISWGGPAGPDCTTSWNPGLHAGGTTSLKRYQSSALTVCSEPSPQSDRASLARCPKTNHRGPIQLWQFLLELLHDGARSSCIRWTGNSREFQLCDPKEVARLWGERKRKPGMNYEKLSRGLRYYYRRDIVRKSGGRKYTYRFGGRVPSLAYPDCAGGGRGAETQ
As to conditions: protein: recombinant; tags: N-terminal GST; dsDNA, one strand shown. In outline: as §1

Assay [17] deals with T11, ELF3 (Homo sapiens, UniProt P78545 1-371).
T11 sequence: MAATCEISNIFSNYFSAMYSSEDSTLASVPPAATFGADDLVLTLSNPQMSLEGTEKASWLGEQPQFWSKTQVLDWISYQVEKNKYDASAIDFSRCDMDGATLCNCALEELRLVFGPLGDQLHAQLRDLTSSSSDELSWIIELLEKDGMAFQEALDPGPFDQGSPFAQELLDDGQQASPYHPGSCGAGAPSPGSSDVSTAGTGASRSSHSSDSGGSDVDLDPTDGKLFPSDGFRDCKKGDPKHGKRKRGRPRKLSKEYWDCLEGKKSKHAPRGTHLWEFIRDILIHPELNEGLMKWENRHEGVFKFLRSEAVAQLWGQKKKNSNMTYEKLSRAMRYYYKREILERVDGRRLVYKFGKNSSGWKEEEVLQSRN
The note with it: protein: recombinant; tags: N-terminal GST; dsDNA, one strand shown. In outline:
as §1

The target of assay [18] is CRX (Homo sapiens, UniProt O43186 1-299). As to conditions: protein: recombinant; tags: N-terminal GST; dsDNA, one strand shown. In outline:
as §1

Assay [19] concerns the target ETV1 (Homo sapiens, UniProt P50549 1-477). As to conditions: protein: recombinant; tags: N-terminal GST; dsDNA, one strand shown. In outline:
as §1

Chain of ELF4 (Q99607 whole entry): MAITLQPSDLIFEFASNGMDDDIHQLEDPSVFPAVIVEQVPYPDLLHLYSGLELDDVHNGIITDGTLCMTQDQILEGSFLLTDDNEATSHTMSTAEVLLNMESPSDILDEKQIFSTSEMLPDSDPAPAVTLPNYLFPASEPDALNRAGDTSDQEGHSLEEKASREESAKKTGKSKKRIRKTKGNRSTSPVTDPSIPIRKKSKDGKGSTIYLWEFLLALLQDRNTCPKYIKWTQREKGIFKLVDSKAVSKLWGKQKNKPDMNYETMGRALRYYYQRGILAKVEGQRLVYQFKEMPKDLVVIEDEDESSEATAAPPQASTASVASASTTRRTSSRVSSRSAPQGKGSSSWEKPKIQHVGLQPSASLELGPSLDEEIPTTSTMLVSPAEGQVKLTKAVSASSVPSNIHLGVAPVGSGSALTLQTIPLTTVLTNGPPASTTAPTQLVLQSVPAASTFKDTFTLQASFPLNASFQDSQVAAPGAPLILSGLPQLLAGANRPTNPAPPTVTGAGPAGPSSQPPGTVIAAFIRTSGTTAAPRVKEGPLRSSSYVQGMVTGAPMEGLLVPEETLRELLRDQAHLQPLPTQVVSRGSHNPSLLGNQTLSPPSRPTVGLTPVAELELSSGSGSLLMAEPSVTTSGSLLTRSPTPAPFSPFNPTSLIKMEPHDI
Chain of ETV5 (P41161 whole entry): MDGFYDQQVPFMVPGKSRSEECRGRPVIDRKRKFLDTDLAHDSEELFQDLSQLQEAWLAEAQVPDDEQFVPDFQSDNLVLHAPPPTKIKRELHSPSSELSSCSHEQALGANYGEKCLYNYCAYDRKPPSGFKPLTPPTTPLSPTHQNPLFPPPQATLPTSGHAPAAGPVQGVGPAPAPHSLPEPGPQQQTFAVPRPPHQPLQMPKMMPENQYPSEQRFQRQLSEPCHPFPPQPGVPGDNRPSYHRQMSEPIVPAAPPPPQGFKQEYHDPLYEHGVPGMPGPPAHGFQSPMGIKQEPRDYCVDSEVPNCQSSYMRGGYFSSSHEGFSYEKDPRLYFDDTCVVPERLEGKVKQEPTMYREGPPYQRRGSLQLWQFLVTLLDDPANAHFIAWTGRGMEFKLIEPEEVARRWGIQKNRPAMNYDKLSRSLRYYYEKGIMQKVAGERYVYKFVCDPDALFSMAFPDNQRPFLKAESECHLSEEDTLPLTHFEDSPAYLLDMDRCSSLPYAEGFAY
Chain of ETV1 (P50549 whole entry): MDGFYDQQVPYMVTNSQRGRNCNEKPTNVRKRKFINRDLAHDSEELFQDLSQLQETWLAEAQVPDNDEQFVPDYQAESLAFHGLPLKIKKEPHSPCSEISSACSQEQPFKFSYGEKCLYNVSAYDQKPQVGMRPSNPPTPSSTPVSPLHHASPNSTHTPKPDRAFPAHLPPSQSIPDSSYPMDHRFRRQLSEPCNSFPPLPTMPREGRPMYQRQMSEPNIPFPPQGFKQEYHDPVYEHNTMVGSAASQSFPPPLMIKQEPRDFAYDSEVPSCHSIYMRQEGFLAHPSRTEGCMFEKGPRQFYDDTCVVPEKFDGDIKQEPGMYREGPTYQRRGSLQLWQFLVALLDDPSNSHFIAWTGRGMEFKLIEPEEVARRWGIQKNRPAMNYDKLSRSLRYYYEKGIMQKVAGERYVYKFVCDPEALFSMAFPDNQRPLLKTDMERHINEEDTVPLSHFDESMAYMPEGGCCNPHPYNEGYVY
Chain of ELF1 (P32519 whole entry): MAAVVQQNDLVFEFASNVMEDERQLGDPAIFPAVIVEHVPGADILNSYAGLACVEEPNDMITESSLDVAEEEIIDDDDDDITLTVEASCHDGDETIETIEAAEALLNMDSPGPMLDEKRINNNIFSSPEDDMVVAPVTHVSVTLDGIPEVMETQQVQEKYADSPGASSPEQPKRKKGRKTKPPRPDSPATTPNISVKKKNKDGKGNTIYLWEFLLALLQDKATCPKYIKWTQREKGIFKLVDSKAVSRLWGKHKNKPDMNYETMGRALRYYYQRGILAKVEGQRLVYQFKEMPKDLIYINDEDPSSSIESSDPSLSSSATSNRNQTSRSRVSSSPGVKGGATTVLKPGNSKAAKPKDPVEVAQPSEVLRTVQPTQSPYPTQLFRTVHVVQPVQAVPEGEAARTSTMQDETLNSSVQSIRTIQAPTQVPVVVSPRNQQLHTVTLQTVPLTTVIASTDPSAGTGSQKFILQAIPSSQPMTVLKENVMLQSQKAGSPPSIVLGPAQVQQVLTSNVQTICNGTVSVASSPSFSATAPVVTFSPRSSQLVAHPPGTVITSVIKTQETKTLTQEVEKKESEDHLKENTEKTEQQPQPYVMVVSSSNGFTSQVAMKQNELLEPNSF
Chain of CRX (O43186 whole entry): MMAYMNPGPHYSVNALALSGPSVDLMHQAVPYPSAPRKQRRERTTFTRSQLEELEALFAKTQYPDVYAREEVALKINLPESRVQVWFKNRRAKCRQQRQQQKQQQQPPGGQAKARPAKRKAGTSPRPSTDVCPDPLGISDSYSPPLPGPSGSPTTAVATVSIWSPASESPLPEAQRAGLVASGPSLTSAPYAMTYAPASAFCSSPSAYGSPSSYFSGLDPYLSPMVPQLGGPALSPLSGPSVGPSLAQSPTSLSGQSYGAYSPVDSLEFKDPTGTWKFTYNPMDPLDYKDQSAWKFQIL

Regarding TCTTTT, the binding signal in assay [1] was 1.46 fold enrichment (6-mer frequency, TF over GST control); in assay [2], 1.38 fold enrichment (6-mer frequency, TF over GST control); in [3], 1.45 fold enrichment (6-mer frequency, TF over GST control); in [4], 1.36 fold enrichment (6-mer frequency, TF over GST control); in assay [5] it was 1.47 fold enrichment (6-mer frequency, TF over GST control); in [6], 1.53 fold enrichment (6-mer frequency, TF over GST control). The binding signal is 2.09 fold enrichment (6-mer frequency, TF over GST control) in assay [7]; 1.61 fold enrichment (6-mer frequency, TF over GST control) in assay [8]; 1.51 fold enrichment (6-mer frequency, TF over GST control) in assay [9]; 1.44 fold enrichment (6-mer frequency, TF over GST control) in assay [10]; 1.4 fold enrichment (6-mer frequency, TF over GST control) in assay [11]; 1.66 fold enrichment (6-mer frequency, TF over GST control) in [12]. The binding signal in assay [13] is 1.55 fold enrichment (6-mer frequency, TF over GST control); in [14] it was 1.54 fold enrichment (6-mer frequency, TF over GST control); in assay [15], 1.22 fold enrichment (6-mer frequency, TF over GST control); in [16], 1.42 fold enrichment (6-mer frequency, TF over GST control); in [17], 1.41 fold enrichment (6-mer frequency, TF over GST control); in assay [18], 1.59 fold enrichment (6-mer frequency, TF over GST control). Moreover, the binding signal in assay [19] was 1.47 fold enrichment (6-mer frequency, TF over GST control).
